Source: PubChem BioAssay (National Center for Advancing Translational Sciences (NCATS))
Only some compounds are listed: those with a hit (about 1.1% of all), similar ones and a draw of the others.
Anesthetic bind: binds horse apoferritin like a general anesthetic | 350,000 tested, 0.074% active | Potency, µM (top dose mostly 77.5 µM), usual class: inhibitors | P02791 | apoferritin/1-aminoanthracene competitive binding, fluorescence | AID 485281; also: nearly all actives have a fitted effect of over 20% in size
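Concentration-response curves derived by four-parameter Hill fitting of normalized fluorescence, where compounds displaced 1-AMA from 10 uM horse apoferritin following a brief 10 min room-temperature incubation; propofol titration acted as positive control.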
Glioma ERSR ind: induces the endoplasmic reticulum stress response in human glioma cells; Potency, µM, hits mostly activators; U87-MG GRP78 promoter luciferase reporter, 16 h; 420,000 tested, 0.02% active; AID 602332; also: series mostly up to about 76 µM; nearly all actives have a fitted effect of over 35% in size
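Stably transfected U87-MG human glioma cells carrying a GRP78-based luminescent sensor were seeded at 1000 cells/well, pin-dosed with compounds and incubated 16 h. Luciferase reagent was then added, and end-point luminescence was read after 10 min at room temperature.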
12-LOX inh: blocks human arachidonate 12S-lipoxygenase. P18054. purified 12hLO, xylenol orange hydroperoxide absorbance. Potency, µM (highest dose often 108 µM), hits mostly inhibitors. 580,000 tested, 1.1% active. AID 1671190
Target sequence (P18054 whole entry, looked up): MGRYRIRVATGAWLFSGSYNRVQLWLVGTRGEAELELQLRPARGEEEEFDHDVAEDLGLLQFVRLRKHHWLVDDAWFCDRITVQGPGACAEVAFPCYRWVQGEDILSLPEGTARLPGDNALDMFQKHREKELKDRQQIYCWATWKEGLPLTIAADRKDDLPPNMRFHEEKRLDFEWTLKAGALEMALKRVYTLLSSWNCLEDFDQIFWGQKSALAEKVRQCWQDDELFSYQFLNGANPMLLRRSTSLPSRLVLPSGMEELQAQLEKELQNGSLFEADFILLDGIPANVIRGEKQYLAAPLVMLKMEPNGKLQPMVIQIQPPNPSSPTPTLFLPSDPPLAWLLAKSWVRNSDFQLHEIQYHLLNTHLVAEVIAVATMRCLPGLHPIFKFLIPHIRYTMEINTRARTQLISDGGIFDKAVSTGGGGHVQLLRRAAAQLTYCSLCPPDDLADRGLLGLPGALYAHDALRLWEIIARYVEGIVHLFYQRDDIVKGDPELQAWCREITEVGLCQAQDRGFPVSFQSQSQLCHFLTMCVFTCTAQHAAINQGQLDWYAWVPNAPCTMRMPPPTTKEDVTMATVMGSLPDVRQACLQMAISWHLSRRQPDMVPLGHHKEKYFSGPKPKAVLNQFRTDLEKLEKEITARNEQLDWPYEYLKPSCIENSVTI
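Hydroperoxide product was detected by ferrous iron/xylenol orange as the 573 to 405 nm absorbance ratio. Arachidonic acid at 40 uM (final) was turned over for 30 min at room temperature by 150 nM human 12hLO, pH 7.0 Hepes buffer, after 15 min compound preincubation.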
Chronic BCR inh: chronic active BCR signaling inhibition; ABC-DLBCL IkBa-CBG/CBR reporter, luminescence ratio, 4 h; Potency, µM (doses to about 46.1 µM), hits mostly inhibitors; 340,000 tested, 0.05% active; AID 493014; active = well fitted inhibition curve with a large enough effect in the signal ratio, with a control signal flat, not every such curve was filed as active; inconclusive = small, poorly fitted or top-dose-only effect, or effect the other way, or a change in a side signal; the % refers to the signal ratio
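TMD8 ABC-DLBCL cells carrying doxycycline-inducible green luciferase fused to IkappaBalpha plus unfused red luciferase were exposed to compounds (up to 46 uM) for 4 hrs at 37C. Activity came from the overlap-corrected green/red luminescence ratio.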
A number is an active result; - = inactive; ? = inconclusive; . = no result shown; [ ] = another dose, or the depositor's remark. Unless noted, calls follow the shape of the dose curve; as a rule, active = well fitted curve in the direction sought with a large enough effect; inconclusive = small, poorly fitted or top-dose-only effect, or another doubt; inactive = no such curve, though single readings can be large; an effect the other way counts as inactive or inconclusive.

SMILES	Anesthetic bind	Glioma ERSR ind	12-LOX inh	Chronic BCR inh
O=S(=O)(c1c(F)cccc1F)N1CCN(Cc2c(O)ccc3ccccc23)CC1	.	-	13µM	-
COCCN(CCOC)C(=O)c1cc2sc3ccccc3c2s1	-	-	-	-
COc1ccc2ccccc2c1CN1CCSCC1	-	-	1.6µM	-
N#C/C(=N\Nc1ccc(S(=O)(=O)N2CCCCC2)cc1)C(N)=S	-	-	50µM	?
CN(C)c1ccc(C(=S)N2CCCCCC2)cc1	?	-	39.8µM	-
O=C(Nc1ccccc1)N1Cc2[nH]cnc2C[C@H]1c1nc(-c2ccc3ccccc3c2)no1	.	.	-	.
CC(=O)C1=C(O)C(=O)N(Cc2ccccc2)C1c1ccc(Br)cc1 (configuration not stated)	-	-	11.2µM	?
CCn1c(N)c(C(=O)NCCCOC)sc1=S	-	-	39.8µM	?
COC(=O)Cn1cc(/C=C2/SC(=O)N(C(C)C)C2=O)c2ccccc21	.	.	-	.
Cn1c(SCC(=O)N2CCc3ccccc32)nnc1-c1cccc(NC(=O)c2ccccc2F)c1	.	.	35µM	.
Cc1ccc(S(=O)(=O)/N=C2/NC(=O)/C(=C/c3cc([N+](=O)[O-])ccc3O)S2)cc1	-	-	10µM	-
COc1ccc2ccc(O)c(CN(C)CC(=O)Nc3ccccc3C(F)(F)F)c2c1	-	-	7.1µM	-
COc1ccc(C(=O)Nc2ccc3oc(=O)ccc3c2)c(OC)c1	.	.	-	.
CC(=O)NC12CC3CC(CC(C3)C1)C2	.	.	-	.
COc1ccc(-c2nc(C3CC3)nc3c2CN(C(=O)c2ccccc2F)CC3)cc1	.	.	-[6.33 µM]	.
COCC1CN(C2CCC2)CC12CCN(C(=O)Cc1cccc(F)c1)CC2 (configuration not stated)	.	.	-	.
Cc1ccc(/C=C/C(=O)c2ccccc(=O)c2O)c(C)c1	?	-	31.6µM	-
O=C(CN1CCN(C(=O)c2cccnc2SC(F)F)CC1)Nc1ccccc1Cl	.	.	-	.
N#Cc1cccc(-c2nccc(-n3ccnc3)n2)c1	.	-	25µM	.
Cc1ccc(C)n1-c1nc(=S)[nH][nH]1	-	-	4.5µM	-
CN(C)S(=O)(=O)c1ccc(-c2nc(C#N)c(NCCCN3CCOCC3)o2)cc1	.	.	-	.
O=C(CCc1ccccc1)NC1(C(F)(F)F)C(=O)Nc2c1c(=O)[nH]c(=O)n2Cc1ccccc1 (configuration not stated)	.	.	-	.
O=c1[nH]c(=S)[nH]cc1Oc1ccc(Br)cc1Br	.	-	11µM	.
COc1ccc2nc(C[C@@H]3C[C@@H](C(C)C)[C@H](CN(Cc4ccccc4F)Cc4ccccc4F)C=C3C)[nH]c2c1	.	.	-	.
Cc1ccc(S(=O)(=O)N2CCCN(S(=O)(=O)c3ccc(C(F)(F)F)cc3)CC2)cc1	-	-	-	-
SMILES	Anesthetic bind	Glioma ERSR ind	12-LOX inh	Chronic BCR inh
Cc1cc(C(=O)OCC(=O)Nc2sc3c(c2C#N)CCC(C)C3)c2ccccc2n1 (configuration not stated)	-	-	40µM	-
Cc1c(C(=O)NCc2nnc3n2CCCCC3)oc2ccccc12	.	.	-	.
COc1ccc(/C=C(/C#N)C(=O)Nc2cccc3ncccc23)cc1OC	.	.	15.8µM	.
N#C/C(=C\c1ccco1)C(=O)NC1CCCC1	.	.	39.8µM	.
Cc1ccc(C)c(/C=C/C(=O)c2ccccc(=O)c2O)c1	-	-	20µM	?
CC(C)c1noc(CCC(=O)NC(C)c2ccccn2)n1 (configuration not stated)	.	.	-	.
CCOc1ccccc1CN1CCCCCCNC(=O)[C@@H]2CCC[C@@H]21	.	.	-	.
COc1ccc(CCNC(=O)c2cc(-c3ccco3)nc3ccccc23)cc1	.	-	?	.
COC(=O)C1=C(C)NC(=O)/C1=C\c1cc(C)n(-c2cc(C)cc(C)c2)c1C	?	-	40µM	-
Cc1cc(Br)cc(/C=N/NC(=O)c2ccc3c(c2)OCO3)c1O	-	-	-	?
CC(C)c1ccc(S(=O)(=O)N2CCN(Cn3ncc4ccccc4c3=O)CC2)cc1	.	.	-	.
Cc1ccc(CN(C)CC(=O)NC(C)c2ccccc2C)o1 (configuration not stated)	.	.	-	.
O=C1C2C3C=CC(CC3)C2C(=O)N1/N=C/c1ccc(O)c(O)c1 (configuration not stated)	-	-	-	?
Cc1ccc(-n2nc(N3CCCN(S(=O)(=O)c4cccc5nsnc45)CC3)ccc2=O)cc1	.	.	-	.
COc1ccc2c(C)c(CC(=O)Nc3cccc(C)c3)c(=O)oc2c1OC	.	.	-	.
O=C(O)/C=C/c1cc(Br)c(-c2ccc(Cl)cc2Cl)o1	.	.	40µM	.
Cc1cc(C)n(CCc2nc(-c3ccco3)cs2)n1	-	-	?	-
COc1ccc2cc(CN(C)C(=O)CNC(=O)c3ccc(Cl)cc3Cl)ccc2c1	.	.	-	.
Cn1cnnc1-c1ccc(NS(=O)(=O)c2ccc3c(c2)CCC3)cc1	.	.	28µM	.
CCc1cccc(CC)c1NC(=S)NC(C)c1ccccc1 (configuration not stated)	-	-	39.8µM	-
CC(C)NCC(O)c1ccc(O)c(O)c1 (configuration not stated)	-	-	-	-
O=C(NC(=S)Nc1cccc(NC(=O)c2ccccc2)c1)c1cccc([N+](=O)[O-])c1	-	-	28µM	?
Cc1nc2nc[nH]c2cc1Br	-	-	-	?
